# ± gives the standard deviation.
# System: MILI (PIWIL2) piRISC loaded with piRNA #1 (26 nt)
# Experiment: pre-steady-state target cleavage rate (min^-1); guide: piRNA #1 5'p-UGAGGUAGUAGGUUGUAUAGUAUCCA; MIWI and MILI are mouse PIWI proteins and EfPiwi is from a freshwater sponge; tags in brackets are library labels; higher = faster piRNA-guided slicing of the target
# Conditions: auxiliary factor: 500 nM mouse GTSF1
# Method in brief: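 Cleave-'n-Seq: 1 nM active affinity-purified piRISC with one synthetic guide and 0.1 nM transcribed, DNA-blocked target RNA library were mixed, with or without 500 nM GTSF1 partner protein, in HEPES–potassium acetate buffer at 33 °C for 0–8 or 0–960 min. Uncleaved targets were sequenced and normalised to depth and to weakly complementary targets, three trials were pooled, and k3 was capped at 0.0001 min^-1. The pre-steady-state cleavage rate was fitted […].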
row,Sequence,pre-steady-state target cleavage rate
1,GGAGACCUAUGUAUACAACCUACUUCCACA,0.0135 ± 0.0034
2,GGAGACCUAUGAAUACAAGCUACAACCUCA,0.018 ± 0.0032
3,GGAGUGGUUACUAUAGAACCUACUACCUCA,0.175 ± 0.014
4,GGAGAGGAUACUAAACAACCUACUACCUGA,0.0485 ± 0.011
5,GGAGACCUAUGUAUACAAGCUACUACCUGA,0.0868 ± 0.015
6,GGAGACCUAUCGUAUACAACCUACUACCUCA,0.057 ± 0.011
7,GGAGACCUAUGUAUACAACCUACUACCCA,0.0226 ± 0.0055
8,GGAGACCUAUCUAGACAACCUACUACCUCA,0.103 ± 0.016
9,GGAGACCUAUCUAAAGAACCUACUACCUCA,0.0183 ± 0.0054
10,GGAGACCAUACUAUAGAAGCUACUACCUCA,0.0882 ± 0.013
11,GGAGUGGAUUCUAAACAACCUACUACCUCA,0.143 ± 0.0089
12,GGAGACCUAUGAAUACAAGGUACUACCUCA,0.00378 ± 0.003
13,GGAGACCUAUCUAUACAAGCUACUAGCUCA,0.0812 ± 0.018
14,GGAGACCUAACUAUACAACCUACAACCUGA,0.00865 ± 0.0074
15,GGAGACCUAACUAAACAUCCUACUACCUCA,0.216 ± 0.036
16,GGAGACCUAUCUAUACAACCUACUUCGUCA,0.0271 ± 0.0057
17,GGAGAGGAUAGAAUACAACCUACUACCUCA,0.096 ± 0.01
18,GGAGACCUAUGAUAUGUACCUACUUGGAGA [g7:g13:cont:t1A],< 0.0001
19,GGAGACCUAUCUAUACUACCUACUUCCUCA,0.0634 ± 0.01
20,GGAGACCUAUCUAUACUACCUACUACCACA,0.117 ± 0.015

row,Sequence,pre-steady-state target cleavage rate
1,GGAGACCUAACUAUACAUCCUAGUACCUCA,0.0577 ± 0.02
2,GGAGACCUUUCUAUACAACCUACUAGCUCA,0.0622 ± 0.013
3,GGAGACCUAUGUAUACAUCCUACUACCUGA,0.0651 ± 0.017
4,GGAGACCUAUGUAUACAAACUACUACCUCA,0.111 ± 0.012
5,GGAGACCUAUGAUUACAAGGUACUACCUCA,0.0041 ± 0.0031
6,GGAGACCUAACUUUACAACCUACUACCACA,0.109 ± 0.024
7,GGAGACCAUACUAUACAAGCUACUACCUGA,0.157 ± 0.019
8,GGAGACCUUACUAUUCAACCUACUACCUGA,0.0942 ± 0.014
9,GGAGACCUAUGAUAUGUUCCUACUACCUCG [g2:g12:cont:t1G],< 0.0001
10,GGAGACCAUAGUAUAGAACCUACUACCUCA,0.105 ± 0.011
11,GGAGAGGAUACUAUACAACGAACUACCUCA,0.0031 ± 0.0019
12,GGAGACCUAUGUAUAGAACCUACUACGUCA,0.015 ± 0.0034
13,GGAGAGGAUAGAUUACAACCUACUACCUCA,0.0529 ± 0.0086
14,GGAGACCUUACUAUACAACCUACUUCCUGA,0.0269 ± 0.0086
15,GGAGACCUAUGAAUACAUCCUACUAGCUCA,0.00797 ± 0.0028
16,GGAGACCUAUGAUUACAACCUACUACCUCC [g2:g17:cont:t1C],0.00979 ± 0.0034
17,GGAGACCUAUGAAUACUACCUACUAGCUCA,0.00378 ± 0.0025
18,GGAGACCUAACUAUCAACCUACUACCUCA,0.0603 ± 0.014
19,GGAGACCUAUGAUAUCAACCUACAACGUCA,< 0.0001
20,GGAGACCUUACUAUUCAACCUACAACCUCA,0.12 ± 0.013

# From the supplement of paper PMC10338343
